Measurements reported in PubChem BioAssay (Tox21).
Records with an inconclusive call do not appear. A call without a number means that no potency is given here. A number with no mark means an inactive call. Calls of active or inactive are those of the source. Unless noted, the call rests on the fitted dose curve; in most records, active means well fitted curve in the direction sought with a large enough effect in the repeat runs; inconclusive means weak or mixed curves; inactive means no such curve, though single readings can be large; an effect the other way counts as inactive or inconclusive.

Columns and labels:
[1] = qHTS assay to identify small molecule antagonists of the estrogen related receptor (ERR) signaling pathway - cell viability counter screen (AID 1224818);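 further: series mostly up to about 46 µM; viability measured after 17.5 h of compound exposure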
In short: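 Quantitative high-throughput viability counter screen in ERR cells. Compounds (DMSO) incubated 17.5 h at 37 C; read-out was CellTiter-Fluor fluorescence.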

[2] = qHTS assay to identify small molecule antagonists of the estrogen related receptor (ERR) signaling pathway (AID 1224819; further: series mostly up to about 46 µM; nearly all actives have a fitted effect of over 50% in size)
In short: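 ERR reporter cell line (NTP) plated at 2,000 cells/well, settled 6 h at 37C/5% CO2, then exposed to LOPAC compounds for 18 h at 37C. One-Glo luciferase luminescence read after 30 min at room temperature.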

[3] = qHTS assay to identify small molecule agonists of the estrogen related receptor (ERR) signaling pathway (AID 1224820)
In short: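 After 6 h plating (2,000 cells/well) and 18 h compound treatment at 37 C, ERR cells were lysed with One-Glo and luminescence read after 30 min at room temperature.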

[4] = tested on: estrogen-related receptor alpha (ERRalpha) with PGC-1alpha coactivator, human; test: qHTS assay to identify small molecule antagonists of the estrogen related receptor signaling pathway with the pleiotropic PPARgamma coactivator (PGC) (AID 1224821; calls by dose curve;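 further: series mostly up to about 46 µM; lower luminescence signal means antagonism of PGC/ERR signalling; nearly all actives have a fitted effect of over 50% in size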)
In short: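 Luminescence from One-Glo luciferase reagent (30 min, room temperature) measured after 18 h compound treatment at 37 °C. Cells carry the PGC/ERR reporter and were seeded 6 h prior to dosing.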

[5] = qHTS assay to identify small molecule antagonists of the estrogen related receptor signaling pathway with the pleiotropic PPARgamma coactivator (PGC) cell viability counter screen (AID 1224822; further: series mostly up to about 46 µM)
In short: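 Cytotoxicity in the PGC/ERR cell line is assessed with CellTiter-Fluor, read as fluorescence intensity 30 min after reagent addition, following 17.5 h compound treatment at 37 C.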

[6] = qHTS assay to identify small molecule agonists of the estrogen related receptor signaling pathway with the pleiotropic PPARgamma coactivator (PGC) (AID 1224823)
In short: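 Luminescence from One-Glo reagent (30 min, room temperature) was read after 18 h compound treatment at 37 C of PGC/ERR cells plated 6 h beforehand; compounds delivered in DMSO by pin tool.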

[7] = qHTS assay to identify small molecule agonists of the vitamin D receptor (VDR) signaling pathway - cell viability counter screen (AID 743224); further: series mostly up to about 63 µM; nearly all actives have a fitted effect of over 50% in size
In short: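 Compounds were pin-transferred onto VDR-bla cells plated 4 h earlier; following 16 h incubation at 37C, cell viability was quantified by CellTiter-Glo luminescence after 30 min at room temperature.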

[8] = qHTS assay to identify small molecule agonists of the NFkB signaling pathway - cell viability counter screen (AID 1159515; calls by dose curve; further: series mostly up to about 61 µM; nearly all actives have a fitted effect of over 55% in size)
In short: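 Parallel cytotoxicity counter screen in ME-180 cells carrying an NFkB-response-element beta-lactamase reporter, 2,000 cells/well. Compound exposure lasted 5 hr at 37 C, 5% CO2. Cell viability was quantified by CellTiter-Glo luminescence.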

[9] = qHTS assay to identify small molecule agonists of the endoplasmic reticulum stress response signaling pathway (AID 1159516; active means well fitted activation curve with a large enough effect in the signal ratio in the repeat runs, not every such curve was filed as active; the % refers to the signal ratio)
In short: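 Using a HeLa line with an ESRE-driven beta-lactamase gene, agonist activity was measured by FRET substrate fluorescence (460 and 530 nm emission) after cells were treated with compounds for 5 hr at 37 C and 5% CO2.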

[10] = qHTS assay to identify small molecule agonists of the endoplasmic reticulum stress response signaling pathway - cell viability counter screen (AID 1159517; calls by dose curve;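 further: HeLa cells carrying an ER stress response element beta-lactamase reporter; series mostly up to about 61 µM; nearly all actives have a fitted effect of over 50% in size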)
In short: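 ESRE-bla HeLa cells (1,500/well) were plated overnight at 37 C and exposed to compounds for 5 hr. After the 2 hr beta-lactamase substrate read, CellTiter-Glo went into the same wells, and luminescence was read after 30 min at room temperature.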

[11] = target: Nuclear receptor ROR-gamma (Homo sapiens) (UniProt P51449); test: qHTS assay to identify small molecule antagonists of the retinoid-related orphan receptor gamma (ROR-gamma) signaling pathway (AID 1159521; further: nearly all actives have a fitted effect of over 50% in size; further: potency means the concentration at half of the fitted maximal effect)
In short: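 RORγ antagonism is scored from reduced reporter luminescence in Tet-on CHO cells. Induction used 1 uM final doxycycline hyclate for 16 h at 37 C, following a 2 h compound exposure.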

[12] = qHTS assay to identify small molecule agonists of the AP-1 signaling pathway - cell viability counter screen (AID 1159525; calls by dose curve; further: nearly all actives have a fitted effect of over 55% in size)
In short: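 Intracellular ATP by Cell Titer Glo luminescence (30 min, RT) in the same ME-180 AP-1-bla wells after the 5 h compound exposure at 37 °C. Normalised to tetra n-octyl ammonium bromide and DMSO controls.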

[13] = qHTS assay to identify small molecule agonists of the AP-1 signaling pathway (AID 1159526; calls by dose curve)
[14] = target: Retinoic acid receptor RXR-alpha (Homo sapiens) (UniProt P19793); test: qHTS assay to identify small molecule agonists of the RXR signaling pathway (AID 1159527; calls by dose curve; further: nearly all actives have a fitted effect of over 35% in size)
Chain of Retinoic acid receptor RXR-alpha (Homo sapiens) (P19793 whole entry, looked up): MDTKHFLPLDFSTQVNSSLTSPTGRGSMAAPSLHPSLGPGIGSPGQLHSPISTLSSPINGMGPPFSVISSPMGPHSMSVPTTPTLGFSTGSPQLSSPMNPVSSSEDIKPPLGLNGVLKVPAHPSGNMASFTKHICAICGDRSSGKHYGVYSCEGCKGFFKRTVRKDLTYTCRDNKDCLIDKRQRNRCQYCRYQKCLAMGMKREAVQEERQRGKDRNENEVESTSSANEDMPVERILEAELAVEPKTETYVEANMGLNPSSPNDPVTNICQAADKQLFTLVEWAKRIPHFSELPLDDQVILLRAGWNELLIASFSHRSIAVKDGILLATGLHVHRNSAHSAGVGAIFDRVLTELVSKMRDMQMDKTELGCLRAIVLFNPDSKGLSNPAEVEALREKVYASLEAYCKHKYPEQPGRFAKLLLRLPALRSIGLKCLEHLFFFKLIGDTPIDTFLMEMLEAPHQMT
In short: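 qHTS of the Tox21 10K library in GeneBLAzer RXR-alpha HEK 293T cells carrying a beta-lactamase reporter […]; 16 hr treatment, 9-cis retinoic acid as agonist control, FRET read-out.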

[15] = qHTS assay to identify small molecule agonists of the RXR signaling pathway - cell viability counter screen (AID 1159529)
In short: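 Cell viability is measured by CellTiter-Glo luminescence, 30 min at room temperature, in wells already read for beta-lactamase. Engineered HEK 293T cells (RXR-alpha-UAS-bla) are dosed 16 hr at 37 C. Tetraoctyl ammonium bromide serves as positive control.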

[16] = qHTS assay to identify small molecule antagonists of the retinoid acid receptor (RAR) signaling pathway - cell viability counter screen (AID 1159551); further: nearly all actives have a fitted effect of over 35% in size
In short: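 ATP-based viability, C3RL4 cells, 6 h at 37 C with 1 uM final retinol co-added after compound; luminescence read 30 min post CellTiter-Glo, RT.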

[17] = qHTS assay to identify small molecule antagonists of the retinoic acid receptor (RAR) signaling pathway (AID 1159552; further: nearly all actives have a fitted effect of over 50% in size)
In short: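 Quantitative HTS in C3RL4 RARE-luciferase reporter cells. Compounds were added with 1 uM (final) retinol; luminescence was read after 6 hr.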

[18] = qHTS assay to identify small molecule antagonists of the vitamin D receptor (VDR) signaling pathway - cell viability counter screen (AID 743225); further: nearly all actives have a fitted effect of over 50% in size
In short: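 Cells (VDR-UAS-bla HEK 293T) are plated, rested 4 h at 37C, dosed with compound and 3 nM final 1-alpha,25-dihydroxy vitamin D3, and incubated 16 h. Viability is taken from CellTiter-Glo luminescence in the reporter wells.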

[19] = qHTS assay to identify small molecule agonists of the retinoic acid receptor (RAR) signaling pathway (AID 1159553)
In short: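 Quantitative high-throughput format: the Tox21 10K library was tested on C3RL4 RARE-luciferase cells for 6 hr at 37 C and 5% CO2, with luminescence measured after a 30 min room-temperature reagent step.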

[20] = qHTS assay to identify small molecule antagonists of the retinoid-related orphan receptor gamma (ROR-gamma) signaling pathway - cell viability counter screen (AID 1159520); further: nearly all actives have a fitted effect of over 50% in size
In short: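 Cytotoxicity was read from cellular ATP (CellTiter-Glo luminescence) after 16 hr at 37 C with 1 uM doxycycline induction. The inducer was added 2 hr after compound transfer to Tet-on ROR gamma CHO cells.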

Row | SMILES | outcome [1] | outcome [2] | outcome [3] | outcome [4] | outcome [5] | outcome [6] | outcome [7] | outcome [8] | outcome [9] | outcome [10] | Potency [11] | outcome [12] | outcome [13] | Potency [14] | Potency [15] | outcome [16] | Potency [17] | outcome [18] | Potency [19] | outcome [20]
1 | Nc1ccn([C@@H]2O[C@H](CO)[C@@H](O)[C@@H]2O)c(=O)n1 | inactive | inactive | inactive | inactive | inactive | inactive | – | – | – | – | – | – | – | – | – | – | – | – | – | –
2 | CCCCCCC1CCC(=O)O1 (stereo unspecified) | – | – | – | – | – | – | inactive | inactive | inactive | inactive | inactive | inactive | inactive | inactive | inactive | inactive | inactive | – | – | –
3 | CCCCCCCCCCCCCCC(=O)O | – | – | – | – | – | – | – | inactive | inactive | inactive | inactive | inactive | inactive | inactive | inactive | inactive | – | inactive | – | –
4 | CC(C(=O)O)c1cccc(Oc2ccccc2)c1 (stereo unspecified) | – | – | – | – | – | – | inactive | inactive | inactive | inactive | inactive | inactive | inactive | inactive | inactive | inactive | – | inactive | inactive | –
5 | O=C(O)c1cn(C2CC2)c2cc(N3CCNCC3)c(F)cc2c1=O | – | – | – | – | – | – | – | inactive | inactive | inactive | – | inactive | inactive | – | inactive | inactive | – | – | – | inactive
6 | CCCCCC(=O)OCCc1ccccc1 | – | – | – | – | – | – | inactive | inactive | inactive | inactive | inactive | inactive | inactive | – | inactive | inactive | – | – | – | –
7 | CC1=C(C/C=C(\C)CCC[C@H](C)CCC[C@H](C)CCCC(C)C)C(=O)c2ccccc2C1=O | – | – | – | – | – | – | inactive | inactive | inactive | inactive | inactive | inactive | inactive | inactive | inactive | inactive | – | inactive | – | –
8 | O=C(O)CNC(=O)c1ccccc1 | – | – | – | – | – | – | inactive | inactive | inactive | inactive | inactive | inactive | inactive | inactive | inactive | inactive | – | inactive | – | –
9 | CCN1C=CN(C)C1C (stereo unspecified) | – | – | – | – | – | – | inactive | inactive | inactive | inactive | inactive | inactive | inactive | – | inactive | inactive | – | inactive | inactive | –
10 | Cc1ccccc1N=C(N)N=C(N)N | – | – | – | – | – | – | inactive | inactive | inactive | inactive | inactive | inactive | inactive | inactive | inactive | inactive | inactive | inactive | – | –
11 | CN(C)CCCCCCN(C)C | – | – | – | – | – | – | inactive | inactive | inactive | inactive | inactive | inactive | inactive | – | inactive | inactive | inactive | – | inactive | –
12 | CN1C(C)(C)CC(O)CC1(C)C | – | – | – | – | – | – | inactive | inactive | inactive | inactive | – | inactive | inactive | inactive | inactive | inactive | – | – | – | inactive
13 | NC(=O)Cc1cccc2ccccc12 | – | – | – | – | – | – | inactive | inactive | inactive | inactive | inactive | inactive | inactive | inactive | inactive | inactive | – | – | – | –
14 | [O-][n+]1cccc(CO)c1 | – | – | – | – | – | – | inactive | inactive | inactive | inactive | – | inactive | inactive | inactive | inactive | inactive | – | inactive | – | inactive
15 | CCCCCCC#CC(=O)OC | – | – | – | – | – | – | inactive | inactive | inactive | inactive | inactive | inactive | inactive | inactive | inactive | inactive | – | inactive | – | –
16 | CCN[C@H]1C[C@H](C)S(=O)(=O)c2sc(S(N)(=O)=O)cc21 | – | – | – | – | – | – | inactive | inactive | inactive | inactive | inactive | inactive | inactive | inactive | inactive | inactive | – | inactive | – | –
17 | CC1=NN(c2cccc(S(=O)(=O)O)c2)C(=O)C1 | – | – | – | – | – | – | inactive | inactive | inactive | inactive | – | inactive | inactive | inactive | inactive | inactive | – | – | – | inactive
18 | CC(C)CC(C)(N)C#N (stereo unspecified) | – | – | – | – | – | – | inactive | inactive | inactive | inactive | – | inactive | inactive | inactive | inactive | inactive | – | inactive | – | inactive
19 | Clc1cc(Cl)cc(Cl)c1 | – | – | – | – | – | – | inactive | inactive | inactive | inactive | – | inactive | inactive | inactive | inactive | inactive | – | inactive | – | inactive
20 | Cc1ccc(-c2ncc(Cl)cc2-c2ccc(S(C)(=O)=O)cc2)cn1 | – | – | – | – | – | – | inactive | inactive | inactive | inactive | inactive | inactive | inactive | inactive | inactive | inactive | – | inactive | – | –
21 | Nc1ccn([C@@H]2O[C@H](CO)[C@@H](O)C2(F)F)c(=O)n1 | – | – | – | – | – | – | – | inactive | inactive | inactive | 237 nM (active) | inactive | inactive | inactive | inactive | inactive | – | inactive | inactive | –
22 | COc1c(N2CCNC(C)C2)c(F)cc2c(=O)c(C(=O)O)cn(C3CC3)c12 (stereo unspecified) | – | – | – | – | – | – | inactive | inactive | inactive | inactive | – | inactive | inactive | inactive | inactive | inactive | – | inactive | inactive | inactive
